Experimental findings from PubChem BioAssay AID1650 (Southern Research Specialized Biocontainment Screening …, 2009) are described below.

Results with a measured potency or affinity are listed apart. Unmarked numbers belong to inactive results. The rule behind the calls is not given here.

The nature of the test: host cell cytotoxicity of antiviral hits, dose response, cytotoxicity control for West Nile virus antiviral project, secondary assay (AID 1650). Particulars: Mammalian host cell viability, cytotoxicity counter-screen; series mostly up to 10 µM; viability: at the top concentration.
Take `CCN1CCN(C(=S)Nc2ccc3nc(N4CCN(CC)CC4)cc(C)c3c2)CC1`: the “viability” value is 84.6% [at 20 µM]. Then `COc1ccc(CN2[C@@H](CC(C)=O)c3ccc(/C=C/C(C)=O)cc3S2(=O)=O)cc1`, with 71.2%; and `O=C(CCN1C(=O)/C(=C/c2ccc(F)cc2)SC1=S)NCCc1ccc(O)cc1`, with 70.4% [at 20 µM]; and `CCOC(=O)c1cc(-c2ccc(OC)cc2F)nc2c1c(C)nn2CCC#N`, with 71.9%.

Take `C[C@H]1[C@H](C)CC[C@]2(C(=O)O)CC[C@]3(C)C(=CC[C@@H]4[C@@]5(C)C[C@@H](O)[C@H](O)C(C)(C)[C@@H]5CC[C@]43C)[C@H]12`: the “viability” value was 103%.

`Cc1cc(C)c(-c2csc(NC(=O)/C=C/c3cccs3)n2)c(C)c1`: the “viability” value is 71.9%. Then `CCN(CC)S(=O)(=O)c1ccc2c(c1)c(=O)c(C(=O)NCCOC)cn2C`, with 83.3%. With `O=C(CN1CCCC1)Nc1ccc(-c2nc3cc(NC(=O)CN4CCCC4)ccc3o2)cc1`, the “viability” value was 82.9%. With `CN(C)CCNc1ncnc2c1sc1nc(-c3ccccc3)c3c(c12)CCCC3` the figure was 78.4%; with `Cc1cc(C)cc(N(CC(=O)NCc2ccco2)S(=O)(=O)c2c(C)noc2C)c1`, 80.5%; with `O=C(/C=C/c1ccc2c(c1)OCO2)Nc1ccc(Cl)cn1`, 95.4% [at 20 µM]. For the compound `COc1cc([C@H]2c3[nH]c4ccccc4c3C[C@H]3C(=O)N4[C@@H](c5cc(OC)c(OC)c(OC)c5)c5[nH]c6ccccc6c5C[C@H]4C(=O)N23)cc(OC)c1OC`, the “viability” value is 77.5% [at 20 µM]. `COc1cc(C2c3c(oc4cc(C)c(C)cc4c3=O)C(=O)N2c2cc(C)ccn2)ccc1O` (stereo not given): the “viability” value is 84.1%. With `CCN(CC)CCCNC(=O)c1[nH]c2ccccc2c1Sc1ccc(Cl)cc1` the figure was 84.4%. As for `Cc1ccc(-n2c(O)c(C=Nc3ccc4c(c3)OCO4)c3ccccc3c2=O)cc1C`, the “viability” value is 79.1% [at 20 µM].

With `Cc1ccc(NC2=C/C(=N/S(=O)(=O)c3cccs3)c3ccccc3C2=O)cc1`, the “viability” value was 78.3% [at 20 µM]. With `O=[N+]([O-])c1ccc(COc2ccc(-c3[nH]ncc3-c3ccc(Cl)cc3)c(O)c2)cc1` the figure was 82.4%. With `COc1ccc(N2C(=O)C(C)(C)C2c2c(O)ccc3ccccc23)cc1` (stereo not given) the figure was 93.8%. For `COc1cccc(/C=N/NC(=O)c2cc(-c3cccn3C)n[nH]2)c1O`, the “viability” value was 73.3% [at 20 µM]. For `COc1ccc(Cl)cc1NC(=O)c1nnn(CC(=O)Nc2cc(C)cc(C)c2)c1N`, the “viability” value was 79.6% [at 20 µM]. With `Cc1ccc(COc2cccc(/C=N/NC(=O)c3nnn(-c4nonc4N)c3C)c2)cc1` the figure was 70.3% [at 20 µM]; with `CCN1CCN(c2cc(C)c3cc(NC(=S)N4CC(C)CC(C)C4)ccc3n2)CC1` (stereo not given), 79.7%. With `CC[C@H]1CC2CN3CCc4c([nH]c5c([C@H]6C[C@H]7[C@H](CC)CN(C)[C@@H](Cc8c6[nH]c6ccccc86)[C@H]7C(=O)OC)c(OC)ccc45)C(C(=O)OC)(C2)C13`, the “viability” value is 71.3%. On to `CN(C)c1nc(=Nc2cccc(Cl)c2)ss1`, for which the “viability” value was 81.4%. Then `CC(CN1CCCC1)C(=O)NN` (stereo not given), with 90.7% [at 20 µM]; and `CCOc1ccc2nc(N3CCCC(C(=O)NCCCN4CC(C)CC(C)C4)C3)sc2c1` (stereo not given), with 82.6%. On to `CCn1nc(C)c(CN2CCc3c([nH]c4ccccc34)C2c2ccc(F)c(OC)c2)c1C` (stereo not given), for which the “viability” value is 87.8% [at 20 µM]. Then `COC1(OC)C=CC(=O)C=C1NC(=O)c1ccccc1OC(C)=O`, with 71.4%; and `CCN(CC)CCn1c(=N)n(CC(=O)c2ccc(Br)s2)c2ccccc21`, with 77.2% [at 20 µM]; and `COc1ccc(N=c2oc3ccc(OC)cc3cc2-c2nc3ccccc3[nH]2)cc1`, with 80.5%. With `CC(C)n1cc(CN2CCCC(C(=O)Nc3cccc(-c4cc5ccccc5[nH]4)c3)C2)cn1` (stereo not given) the figure was 85.8%; with `CC(=O)N1CCN(CC(=O)Nc2c(Cl)ccc(C)c2Cl)CC1`, 89.8%; with `CC(=O)Nc1ccccc1N(CC(O)Cn1c2ccccc2c2ccccc21)S(=O)(=O)c1ccc(C)cc1` (stereo not given), 88.5% [at 20 µM]. Then `COC(=O)C1(O)CC(C(C)C)=NN1C(=O)c1ccc(Cl)cc1` (stereo not given), with 95.5% [at 20 µM]; and `CN1C(=O)/C(=C\C(=O)c2cccs2)c2ccccc21`, with 80%. `CCN(CC)S(=O)(=O)c1ccc2c(c1)c(=O)c(C(=O)NCCc1ccc(OC)c(OC)c1)cn2C`: the “viability” value was 92.3% [at 20 µM].

Take `COc1ccc(C2c3[nH]c4ccccc4c3CCN2C(=O)c2ccccc2C(C)=O)c(F)c1` (stereo not given): the “viability” value was 92.8%. For `CCOC(=O)c1c(CN2CCN(CCO)CC2)n(-c2ccccc2)c2cc(Br)c(O)cc12`, the “viability” value is 83.9%. `COc1ccc(-c2cc(-c3ccc(OC)cc3)nc(-c3ccc4c(c3)NC(=O)CO4)c2)cc1`: the “viability” value was 79.2% [at 20 µM]. For `CCCCn1c(=N)n(CC(O)COc2ccc(C)cc2)c2ccccc21` (stereo not given), the “viability” value is 84.4%.

Usually viability stands for a read-out of living cells in per cent, often relative to untreated cells.
